About 580 (24%) of roughly 2,400 compounds were called active.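 The calls were made as follows: active = activity change at or above the mean plus 3 SD of buffer wells without dofetilide, per plate; inactive = the rest.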 Only a sample is shown.

Chain of Potassium voltage-gated channel subfamily KQT member 2 (Rattus norvegicus) (O88943 whole entry, looked up): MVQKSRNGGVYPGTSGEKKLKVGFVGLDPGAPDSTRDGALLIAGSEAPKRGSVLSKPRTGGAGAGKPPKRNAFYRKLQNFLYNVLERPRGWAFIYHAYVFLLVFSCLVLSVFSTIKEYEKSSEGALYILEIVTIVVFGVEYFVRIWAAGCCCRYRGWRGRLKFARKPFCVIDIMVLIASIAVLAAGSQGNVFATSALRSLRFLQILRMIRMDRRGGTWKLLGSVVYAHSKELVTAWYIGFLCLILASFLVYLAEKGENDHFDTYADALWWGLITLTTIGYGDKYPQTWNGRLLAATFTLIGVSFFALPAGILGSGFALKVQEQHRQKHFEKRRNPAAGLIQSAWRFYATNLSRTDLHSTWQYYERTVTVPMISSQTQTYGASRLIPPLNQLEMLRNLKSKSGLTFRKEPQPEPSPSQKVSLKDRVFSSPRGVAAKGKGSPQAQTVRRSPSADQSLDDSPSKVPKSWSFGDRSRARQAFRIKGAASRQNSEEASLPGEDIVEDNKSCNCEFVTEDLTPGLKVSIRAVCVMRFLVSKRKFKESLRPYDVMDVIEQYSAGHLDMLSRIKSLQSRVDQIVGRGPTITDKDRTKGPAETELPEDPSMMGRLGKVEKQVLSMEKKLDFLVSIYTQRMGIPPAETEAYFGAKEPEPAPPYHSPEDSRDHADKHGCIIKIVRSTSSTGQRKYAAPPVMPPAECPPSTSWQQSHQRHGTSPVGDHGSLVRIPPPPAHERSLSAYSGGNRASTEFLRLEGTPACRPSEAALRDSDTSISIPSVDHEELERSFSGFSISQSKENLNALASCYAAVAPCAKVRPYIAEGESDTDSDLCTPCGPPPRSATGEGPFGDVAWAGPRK

The assay concerns the target Potassium voltage-gated channel subfamily KQT member 2 (Rattus norvegicus) (UniProt O88943). As to the kind of experiment: rat KCNQ2 channel activation by compounds alone, confirmation, counter-screen for hERG block protector project, cell-based, CHO, FluxOR thallium flux (AID 1942).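 Also: normalized value minus buffer-control mean plus three SD of buffer wells.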 Particulars: CHO-KCNQ2 cells, FluxOR thallium flux fluorescence; at 10 µM; stronger effect = higher value.
On to `C/C(Nc1cccc(F)c1)=C(/C#N)C(N)=O`, for which the activity change, less the hit threshold was -14.7% (inactive). Next, `COc1ccc(C(=O)CC(=O)C(=O)Nc2ccc(Cl)cc2)cc1`: -2.1% (inactive). As for `O=C(N/C(=C/c1ccc2c(c1)OCO2)C(=O)N1CCOCC1)c1cccs1`, the activity change, less the hit threshold is -18.2% (inactive). The figure for `CCOc1ccc(-n2cnc3sc(C)c(C)c3c2=O)cc1` is -26.5% (inactive). Next, `Cc1cccc(N(C(=O)c2csnn2)C(C(=O)NCc2ccccc2)c2ccncc2)c1` (configuration not stated): -10.4% (inactive); `Oc1oc(-c2cccc3ccccc23)nc1/C=N/c1nccs1`: 13.4% (active); `O=C1OCCC1Sc1nc2ccccc2c(=O)n1Cc1ccc(F)cc1` (configuration not stated): -2% (inactive). Consider `COCCNC(=O)C1CC(=O)N(c2ccc(OC)cc2)C1c1ccc(OC)cc1` (configuration not stated), for which the activity change, less the hit threshold is -16.8% (inactive). Next, `Cc1onc(C(=O)N2CCC(C(N)=O)CC2)c1-c1ccccc1Cl`: -22.2% (inactive). With `CCOC(=O)C1=C(c2ccccc2)NC(=O)NC1c1ccc(O)c(Cl)c1` (configuration not stated), the activity change, less the hit threshold was 0.1% (active). `C=CCn1c(=S)[nH]c2scc(-c3ccc(C)o3)c2c1=O`: the activity change, less the hit threshold is 80.3% (active). Next, `CN(C)CCOC(=O)C1(c2ccccc2)CCCC1`: -12.9% (inactive); `CCOC(=O)C1=NN(C(=O)c2ccc(C)cc2)C(O)(c2ccc(Cl)cc2)C1` (configuration not stated): 88.1% (active). For `O=C(Nc1nc2c(F)cc(F)cc2s1)C1COc2ccccc2O1` (configuration not stated), the activity change, less the hit threshold was -25.7% (inactive). The figure for `C=CCn1c2ccccc2c(=O)c2cc(C#Cc3ccsc3)ccc21` is -16% (inactive); for `CC(=O)c1n[nH]nc1NC(=O)c1ccccc1` it is -9.7% (inactive).

In the case of `Cc1ccc(OCCC(=O)OC(C)C(=O)Nc2ccc(Cl)cn2)cc1` (configuration not stated), the activity change, less the hit threshold was -8.9% (inactive). The figure for `O=C(O)Cn1cc(CN2CCOCC2)c2ccccc21` is -20.4% (inactive); for `COc1ccc(CN(Cc2cccnc2)C(=S)NCCc2ccccc2)cc1OC` it is -13.1% (inactive); for `Cc1c(Cl)cccc1NC(=S)N=Nc1c(O)n(CN2CCOCC2)c2ccccc12` it is 4.9% (active).

`O=C(Nc1ncc(Br)s1)C(Cc1ccccc1)n1cccc1` (configuration not stated): the activity change, less the hit threshold was -5.9% (inactive). For the molecule `C/C(=N/NC(=S)Nc1cccc(C)c1)c1cccc([N+](=O)[O-])c1`, the activity change, less the hit threshold was -13.2% (inactive). The figure for `O=c1c(O)c(-c2cccs2)oc2ccc(Cl)cc12` is 111% (active).

As for `CCN(c1ccccc1)S(=O)(=O)c1ccc(NC(=S)NC(=O)c2ccc(Br)o2)cc1`, the activity change, less the hit threshold is 0.3% (active). Consider `COCC1CCCN(C(=O)c2ccc3oc(C(C)C)nc3c2)C1` (configuration not stated), for which the activity change, less the hit threshold was -11.7% (inactive). The figure for `CC(/C=C1\SC(=S)N(c2ccc(C(=O)O)cc2)C1=O)=C\c1ccccc1` is -20.4% (inactive); for `O=C(CSc1cccc[n+]1[O-])C12CC3CC(CC(C3)C1)C2` it is -11.8% (inactive). Next, `COC(=O)c1cccc(/C=N/NC(N)=S)c1O`: -2.4% (inactive); `Cc1ccc2c(c1)c1c(n2CC(O)Cn2nc(C)c(Br)c2C)CCCC1` (configuration not stated): -17.5% (inactive). Next, `COc1ccccc1C(=O)NNC(=O)C(=O)NC(C)(C)C`: 16.8% (active); `CC(C)[C@H](NC(=O)OC(C)(C)C)C(=O)NCC1CCC(C(=O)N[C@@H](Cc2ccccc2)C(=O)O)CC1` (some centres not stated): -10.4% (inactive); `Cc1ccccc1-c1nnn(CC(=O)NCc2ccc3c(c2)OCO3)n1`: -24.5% (inactive).

Take `Cc1nnc2c(SC(C)C)nc3ccccc3n12`: the activity change, less the hit threshold was -19.3% (inactive). The figure for `CCn1c(O)c(N=NC2=NC(=O)CS2)c2cc(C)ccc21` is -10.5% (inactive).

With `S=C(N/N=C/c1cccc2ccccc12)Nc1cccc(Cl)c1`, the activity change, less the hit threshold is -17.2% (inactive).

Regarding `COc1ccc(S(=O)(=O)n2nc(C)c(S(=O)(=O)N3CCOCC3)c2C)cc1OC`, the activity change, less the hit threshold was -19% (inactive).

As for `O=C(NC(=S)NNC(=O)c1cccs1)c1ccc(Br)o1`, the activity change, less the hit threshold is -12.6% (inactive). Next, `Cc1ccc(C)c(NC(=O)C2C3CCCC2C3c2ccccc2)c1` (configuration not stated): -4.2% (inactive); `COc1ccc(C(=O)CC(=O)C(=O)Nc2ccc(C)c(C)c2)cc1`: -11.4% (inactive); `Cc1nn(-c2cccc(C(F)(F)F)c2)c(Cl)c1/C=N/Nc1cccc(C(=O)O)c1`: 17.9% (active). Next, `CN(C(=S)NC(=O)c1ccc(Cl)cc1)C1CCCCC1`: 4.8% (active); `C/C(O)=C/c1nc2ccccc2[nH]c1=O`: -16.5% (inactive); `O=C(Nn1c(O)c(C=C2N=c3ccccc3=N2)sc1=S)c1cccc(Cl)c1`: -23.1% (inactive). For the molecule `Cc1ccc(-c2nc3c(Cl)cc(Cl)cc3c(=O)n2O)cc1`, the activity change, less the hit threshold is 142% (active). The figure for `C=CCNC(=S)N/N=C(\C)c1ccc(OC)cc1` is -13.1% (inactive); for `Cc1cc(C(F)(F)F)n(-c2ccc(N)cc2)n1` it is -13.2% (inactive). Next, `Cc1ccc(NC(=O)CN2C(=O)S/C(=C\c3cccn3-c3cccc(C(=O)O)c3)C2=O)c(C)c1`: -17.1% (inactive). `CCOC(=O)c1cc2c(nc1NC(=S)NCc1ccccc1)CCCC2`: the activity change, less the hit threshold is -13.9% (inactive). Next, `CC(Oc1ccc(Cl)cc1)/C(N)=N/O` (configuration not stated): -19.6% (inactive); `CSc1nc2ccc(S(=O)(=O)N3CCc4ccccc43)cc2s1`: -21.8% (inactive); `CCOC(=O)/C(C)=N/NC(=O)c1cccc([N+](=O)[O-])c1`: 5.2% (active).

In the case of `CCOC(=O)c1sc2ncnc(NCc3ccco3)c2c1C`, the activity change, less the hit threshold is 51.8% (active).

Regarding `COc1ccccc1CC(=O)Nc1ccc(OC)c(OC)c1`, the activity change, less the hit threshold is -12.4% (inactive). Next, `CC(=O)c1ccc2c(c1)OCCOCCOCCO2`: -20.1% (inactive); `CCn1ccnc1CN1CCCC(CO)(Cc2cccc(OC)c2)C1` (configuration not stated): -24.6% (inactive); `CCSc1nnc(NC(=O)Cn2cnc3c2c(=O)n(C)c(=O)n3C)s1`: -15.7% (inactive). Next, `COc1ccc(OC)c(NC(=O)C(=O)NNC(=O)c2cccs2)c1`: -6.1% (inactive). The figure for `O=C(O)CC1S/C(=N/N=C/c2ccc(-c3ccccc3[N+](=O)[O-])o2)NC1=O` (configuration not stated) is -23.4% (inactive); for `C/C(=N\NC(N)=S)c1ccncc1` it is -10.4% (inactive); for `COc1ccc(-c2nc3ccc(C(=O)NCC(OC)OC)cc3nc2-c2ccc(OC)c(OC)c2)cc1OC` it is -22.7% (inactive).

Take `CCO/C=C1\N=C(c2ccc(F)cc2)OC1=O`: the activity change, less the hit threshold was -13.2% (inactive). The figure for `CCOc1ccc(S(=O)(=O)Nc2nc3ccccc3nc2-n2ccc(=NC(=O)c3cccs3)cc2)cc1` is -21.1% (inactive).

These data come from PubChem BioAssay AID1942 (Johns Hopkins Ion Channel Center, 2009).
